Source: PubChem
Efflux pump mplx: blocks antifungal efflux pumps in multiplex yeast assay. S. cerevisiae Candida pump triplex, Nile Red efflux. inhibition, % at 10 µM. 330,000 compounds, 0.44% hits;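 active = plate passing quality check with inhibition over a set limit, or well fluorescence over plate mean plus 4 SD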;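 also: Nile Red retained in pooled yeast measured as flow cytometry median fluorescence; 0% = buffer negative control and 100% = Enniatin B positive control; higher means more Nile Red kept so more efflux inhibition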
Calb FLC: affects C. albicans growth with fluconazole | growth inhibition, % (test concentration not listed) | 300,000 compounds, 0.57% hits | AID 1979 | C. albicans CaCi-2 (fluconazole-resistant clinical isolate) + fluconazole, Alamar Blue growth, 48 h;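 active = growth inhibition above about 58% in most replicates, limit read from the data, passing the limit was not always enough; inconclusive = exactly half the replicates above a set limit; inactive = most replicates below a set limit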;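 also: all wells also contain fluconazole at 8 µg/ml as a sub-toxic cotreatment; 0% = median of DMSO wells and 100% = median of geldanamycin control wells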
PHOSPHO1 inh: PHOSPHO1 (human) inhibition | Q8TCT1 | recombinant PHOSPHO1, absorbance phosphatase assay | inhibition, % at 13.3 µM | 290,000 compounds, 1.1% hits | AID 1565; in the data active = inhibition above about 60%
KCC2 mod: KCC2 (human) Cl- transport modulation | B-score of Tl+ flux slope (higher = more flux/activation; lower = inhibition) at 10 µM | KCC2 cells, thallium flux FluoZin-2 fluorescence | 190,000 compounds, 2.2% hits | Q9H2X9 | AID 1456;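 active = thallium flux slope and its plate-corrected score both differing from the plate sample mean at a set confidence after two filtering rounds, in either direction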;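 also: slope of fluorescence scaled to starting intensity during 10 to 20 s after thallium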
Target sequence (Q9H2X9 whole entry, looked up): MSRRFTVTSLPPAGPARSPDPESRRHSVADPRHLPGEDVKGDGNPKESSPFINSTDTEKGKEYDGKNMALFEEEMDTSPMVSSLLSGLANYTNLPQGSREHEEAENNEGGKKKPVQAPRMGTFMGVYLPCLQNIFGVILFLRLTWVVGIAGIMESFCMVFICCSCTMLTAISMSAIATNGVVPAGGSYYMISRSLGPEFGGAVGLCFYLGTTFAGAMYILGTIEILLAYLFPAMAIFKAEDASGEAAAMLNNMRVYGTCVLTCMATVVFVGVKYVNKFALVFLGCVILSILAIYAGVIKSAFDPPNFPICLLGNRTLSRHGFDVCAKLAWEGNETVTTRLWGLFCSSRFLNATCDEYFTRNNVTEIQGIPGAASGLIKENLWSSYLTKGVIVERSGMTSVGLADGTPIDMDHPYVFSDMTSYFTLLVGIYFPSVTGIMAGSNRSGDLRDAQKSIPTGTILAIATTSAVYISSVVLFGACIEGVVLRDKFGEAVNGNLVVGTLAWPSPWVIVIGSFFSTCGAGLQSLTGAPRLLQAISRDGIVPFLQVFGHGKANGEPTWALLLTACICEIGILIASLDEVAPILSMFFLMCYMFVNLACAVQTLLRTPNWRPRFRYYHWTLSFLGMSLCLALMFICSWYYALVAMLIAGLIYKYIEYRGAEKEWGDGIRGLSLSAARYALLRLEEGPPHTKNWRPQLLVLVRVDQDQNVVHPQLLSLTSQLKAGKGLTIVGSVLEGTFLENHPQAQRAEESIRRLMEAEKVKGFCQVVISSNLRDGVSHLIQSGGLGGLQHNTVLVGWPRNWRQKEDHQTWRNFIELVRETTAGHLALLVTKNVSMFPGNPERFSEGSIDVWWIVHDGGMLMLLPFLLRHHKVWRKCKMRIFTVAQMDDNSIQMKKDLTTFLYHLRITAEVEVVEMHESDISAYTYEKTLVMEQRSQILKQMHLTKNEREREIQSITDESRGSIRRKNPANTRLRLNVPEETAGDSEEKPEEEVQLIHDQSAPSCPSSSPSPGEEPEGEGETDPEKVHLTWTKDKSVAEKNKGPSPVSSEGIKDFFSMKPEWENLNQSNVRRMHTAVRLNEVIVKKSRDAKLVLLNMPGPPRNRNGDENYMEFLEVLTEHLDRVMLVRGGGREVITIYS
H9c2 protect: modulators protecting cardiomyocytes from myocardial damage. AID 588492. H9c2 cardiomyocytes, H2O2 injury protection, ATPLite, 2 h. protection from H2O2 cell death, % at 20 µM. 360,000 compounds, 0.63% hits;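 active = compounds giving at least 50% protection of heart cells from peroxide-induced death in the single-dose screen, raw or plate-pattern-corrected value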;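 also: 0% = DMSO wells with peroxide and 100% = DMSO wells without peroxide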
KCC2 secondary: KCC2 (human) modulation, secondary assay; shares compounds with KCC2 mod; HEK293-KCC2, thallium flux, FluoZin2 fluorescence; active compounds read high; normalised thallium flux (F/F0 slope) at 10 µM; 3,700 compounds, 15% hits;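 active = thallium flux slope above the same plate's solvent-only control mean plus 3 SD; inconclusive = the two replicate wells disagree; inactive = no significant difference from solvent-only control wells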
KCC2 bumet counter: bumetanide-insensitive thallium flux in KCC2 cells with ouabain, counter-screen. shares compounds with KCC2 mod. HEK293-KCC2 + bumetanide/ouabain, thallium flux FluoZin2; active compounds read high. normalized thallium flux at 10 µM. 3,700 compounds, 49% hits. AID 1714;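 active = thallium entry rate above the same plate's blocked-transporter control wells by more than 3 SD; inconclusive = the two repeat wells disagree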;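 also: raw slope of fluorescence over initial fluorescence between 10 and 20 s after thallium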
KCC2 secondary2: KCC2 (human) modulation, second secondary assay | 3,700 compounds, 23% hits | HEK293-KCC2, thallium flux FluoZin2 fluorescence; actives lie on both sides; F/F0 rise rate, 10–20 s post-thallium | shares compounds with KCC2 mod | normalized thallium flux at 10 µM;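 active = thallium flux slope more than 3 SD above or below the plate's solvent-only control mean, mostly below; inconclusive = the two repeat wells disagreed; inactive = no significant shift from solvent-only controls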;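 also: raw slope with 0.1% DMSO as baseline and bumetanide as block control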
HEK293 Tl flux: acts in parental HEK cells, KCC2 counter-screen. shares compounds with KCC2 mod. HEK293 parental cells, thallium flux FluoZin2, ouabain; baseline-ratio fluorescence slope, 10–20 s after thallium. thallium flux rate (normalised fluorescence) at 10 µM. 3,700 compounds, 46% hits;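 active = thallium flux rate significantly above the same plate's solvent-only control wells, beyond their mean plus 3 SD; inconclusive = the two replicate wells gave conflicting results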
KCC2 retest ouab: confirmation of human KCC2 modulators with ouabain | shares compounds with KCC2 mod | HEK293-KCC2, thallium flux FluoZin2 fluorescence; bidirectional: low = inhibitor, high = activator | raw Tl+ flux slope (below DMSO = inhibition, above = activation) at 10 µM | 3,700 compounds, 48% hits | AID 1717;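 active = thallium flux slope beyond 3 SD from same-plate DMSO control mean in most replicates, usually higher, sometimes lower; inconclusive = repeat tests gave conflicting results; inactive = no significant difference from controls in most replicates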;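 also: slope of initial-normalized fluorescence between seconds 10 and 20 after thallium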
HEK293 Tl flux2: parental HEK flux effect, counter-screen 2 | thallium flux slope at 10 µM | 3,700 compounds, 33% hits | AID 1718 | shares compounds with KCC2 mod | HEK293 parental, thallium flux FluoZin-2 fluorescence slope;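 active = thallium flux slope above the same plate's solvent-control mean plus 3 SD in both duplicate wells; inconclusive = duplicate wells that disagreed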;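 also: run without ouabain in cells lacking the KCC2 cotransporter; slope of fluorescence scaled to its starting value between 10 and 20 s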
The depositor's hits bear a star; i = inactive; ? = inconclusive; . = not tested or not shown. Shown are actives, neighbours in structure and some others; about 3.3% of the full set was active somewhere.

SMILES	Efflux pump mplx	Calb FLC	PHOSPHO1 inh	KCC2 mod	H9c2 protect	KCC2 secondary	KCC2 bumet counter	KCC2 secondary2	HEK293 Tl flux	KCC2 retest ouab	HEK293 Tl flux2
CCCCn1cnc2c(oc3ccccc32)c1=O	0	-6	38	.	-2	.	.	.	.	.	.
O=[N+]([O-])c1ccc(/C=N/NC(=S)Nc2ccccc2)o1	0	29	-14	5.4*	5	0.013*	0.026*	0.031	0.014*	0.028*	0.011*
NNC(=O)Cn1c(SCc2ccccc2)nc2ccccc21	0	-4	26	-3.3*	-1	0.0074	0.0045	0.03	0.0074	0.018	0.0099
CC(=NNC(=O)c1ccncc1)c1ccc2ccccc2c1O	.	.	.	.	21	.	.	.	.	.	.
Cc1ccc2c(C)cc(=S)[nH]c2c1	.	-31	-76	29*	8	0.0079	0.02*	0.036	0.024*	0.03*	0.021*
Cc1ccc(S(=O)(=O)N2CCN(C(=O)COC(=O)CCOc3ccccc3C)CC2)c(C)c1	.	.	.	.	-2	.	.	.	.	.	.
CC(C)OCCCNC(=O)c1cc2c(s1)CS(=O)(=O)C2	0	2	-10	.	4	0.0088	0.0053	0.031	0.0079	0.018	0.01
O=C(COc1ccccc1)Nc1nnc(-c2ccc(Cl)s2)o1	0	-1	-5	.	9	0.014*	0.022*	0.031	0.012*	0.025	0.012*
CC1CCN(C(=O)c2ccc(SCc3ccccc3F)c([N+](=O)[O-])c2)CC1	0	6	-2	-3.4*	-16	0.0068	0.0052	0.025*	0.008	?	0.0097
O=C(N/N=C/c1ccccn1)c1cc(-c2ccc(Br)s2)[nH]n1	0	-16	15	.	47	.	.	.	.	.	.
O=S(=O)(c1c(F)cccc1F)C1CCN(S(=O)(=O)c2ccc3c(c2)OCCO3)CC1	1	.	.	.	0	.	.	.	.	.	.
Cc1ccc(N=Cc2c(C)[nH]n(-c3ccccc3)c2=O)nc1	0	6	20	13*	8	0.011	0.02*	0.032	0.024*	0.026*	0.012
CC(C)(C)NC(=O)C(=O)NNC(=O)c1ccccc1Br	0	3	23	9.6*	3	0.015*	0.024*	0.036	?	0.03*	0.012
O=C(Nc1nnc(-c2cccc(F)c2)s1)Nc1ccccc1F	0	16	19	3.8*	-2	0.0064	0.0048	0.031	0.0074	0.02	0.011
Cc1ccc(C(=O)NC(C(=O)OCc2cn3cc(Cl)ccc3n2)C(C)C)cc1 (centres undefined)	0	.	.	.	-9	.	.	.	.	.	.
CCC(=O)NC(=S)NNC(=O)COc1ccc(Br)cc1	0	-31	32	7.6*	8	0.0072	0.019*	0.031	0.018*	?	0.015*
O=C1CC(Cc2ccccc2)C(=O)N1Cc1ccco1 (centres undefined)	0	-3	1	-1.1	-5	.	.	.	.	.	.
Cc1n[nH]c(=S)n1/N=C/c1ccc(-c2ccc(Cl)cc2)o1	0	-1	.	.	-2	.	.	.	.	.	.
NC(=S)N=Nc1c(O)n(Cc2ccccc2)c2ccccc12	0	-10	-12	8.8*	9	0.0074	0.0083*	0.034	0.011*	?	?
S=c1[nH]nc(-c2ccc(Cl)cc2)n1/N=C/c1ccco1	0	45	48	21*	2	0.007	0.029*	?	0.022*	0.033*	0.02*
Cc1cc(/C=C2\SC(=S)NC2=O)cc(C)c1O	0	2	12	7.6*	-9	0.006	0.036*	0.027	0.02*	0.027*	0.02*
CC(=O)Nc1ccc2nc(NC(=O)c3cccs3)sc2c1	0	6	19	4.1*	3	0.0052	?	0.03	0.0075	0.019	0.01
O=S1(=O)CCOCCCN1Cc1ccccc1F	0	5	4	.	-2	.	.	.	.	.	.
Clc1ccc(OCc2cn3ccccc3n2)c2ncccc12	0	6	16	-3.7*	26	0.0062	0.0063	0.03	0.0066	0.017	0.0095
COc1ccc(CCc2nnc(CCC(=O)NCC3CCCO3)o2)cc1 (centres undefined)	0	-2	56	.	4	.	.	.	.	.	.
SMILES	Efflux pump mplx	Calb FLC	PHOSPHO1 inh	KCC2 mod	H9c2 protect	KCC2 secondary	KCC2 bumet counter	KCC2 secondary2	HEK293 Tl flux	KCC2 retest ouab	HEK293 Tl flux2
COc1ccc(-n2c(SCC(=O)N3CCN(c4ccccc4)CC3)nc3c(c2=O)SCC3)cc1	0	-5	34	-7.3*	16	0.0056	0.0039	0.024*	?	0.012*	0.01
CCCOc1ccc(C(=O)NCCO)cc1	0	-6	2	5.9*	5	0.0095	0.0057	0.033	0.0078	0.023	0.0099
CCN(CC)c1ccc2cc(C(=O)Nc3ccccn3)c(=O)oc2c1	0	7	-14	i	-22	0.0031*	?	0.016*	0.0037*	0.0054*	0.0065*
CCC1CCCCN1S(=O)(=O)c1ccc(NC(=O)c2cccnc2)cc1 (centres undefined)	0	7	10	.	1	.	.	.	.	.	.
COc1cccc(C(=O)OCC(=O)NC(=O)NC2CCCC2)c1O	0	22	32	11*	1	0.01	0.017*	0.035	0.02*	0.027*	0.014*
NC(=O)N1CC(O)CC1C(=O)Nc1ccc(Cl)c(Cl)c1 (centres undefined)	0	-1	.	1.3	-8	0.0056	0.0044	0.032	0.0085	0.02	0.011
O=[N+]([O-])c1cccc(-c2ccc(/C=N/NC(=S)Nc3ccccc3)o2)c1	0	-5	-12	0.5	14	.	.	.	.	.	.
CC(=O)NNC(=O)c1sc(=S)n2c1[nH]c(=O)c1sccc12	0	-2	-50	8.2*	3	0.0076	0.01*	0.028	0.012*	?	0.012*
CNC(=S)N/N=C(\C)c1cccc(C(F)(F)F)c1	0	-17	1	4.2*	-2	?	0.033*	0.036	0.013*	?	0.012*
